Source: ChEMBL document CHEMBL1961873, “Compounds: GSK PKIS; Assays: Nanosyn kinase panel” (2012)
Where “and” joins values, the source holds several entries; their conditions need not be identical. Equal entries are not always repeated.

Legend:
[1] = target: T1, Muscle, skeletal receptor tyrosine-protein kinase (Homo sapiens) (UniProt O15146); settings: at 1 µM;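 also: reported value is the mean percent inhibition of MuSK kinase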
T1 sequence (whole entry): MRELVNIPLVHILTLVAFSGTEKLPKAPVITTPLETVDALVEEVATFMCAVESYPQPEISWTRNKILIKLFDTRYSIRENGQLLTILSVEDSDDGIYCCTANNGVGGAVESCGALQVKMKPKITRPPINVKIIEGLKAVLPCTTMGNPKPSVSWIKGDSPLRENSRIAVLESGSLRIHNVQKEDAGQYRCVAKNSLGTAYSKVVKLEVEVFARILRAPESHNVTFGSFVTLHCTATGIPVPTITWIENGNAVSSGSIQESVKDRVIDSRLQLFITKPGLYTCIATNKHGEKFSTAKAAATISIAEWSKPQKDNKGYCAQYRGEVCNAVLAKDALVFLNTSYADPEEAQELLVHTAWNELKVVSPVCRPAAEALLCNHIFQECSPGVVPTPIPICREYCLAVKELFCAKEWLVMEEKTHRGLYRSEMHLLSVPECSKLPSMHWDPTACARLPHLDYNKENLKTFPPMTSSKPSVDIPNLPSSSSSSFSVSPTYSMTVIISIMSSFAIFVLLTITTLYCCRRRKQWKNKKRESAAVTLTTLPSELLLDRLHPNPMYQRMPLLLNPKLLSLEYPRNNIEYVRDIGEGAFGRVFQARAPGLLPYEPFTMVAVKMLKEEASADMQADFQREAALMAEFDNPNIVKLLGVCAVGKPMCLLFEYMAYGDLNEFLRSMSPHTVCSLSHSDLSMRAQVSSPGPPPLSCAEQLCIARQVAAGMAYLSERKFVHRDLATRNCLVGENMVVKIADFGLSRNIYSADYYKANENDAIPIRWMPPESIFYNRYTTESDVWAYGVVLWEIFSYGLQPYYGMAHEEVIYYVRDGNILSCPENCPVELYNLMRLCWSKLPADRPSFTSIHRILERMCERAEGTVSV

[2] = target: Platelet-derived growth factor receptor alpha (Homo sapiens) (UniProt P16234); settings: at 0.1 µM
[3] = target: Platelet-derived growth factor receptor alpha (Homo sapiens) (UniProt P16234); settings: at 1 µM
[4] = test system: Platelet-derived growth factor receptor alpha (Homo sapiens), P16234 [D842V]; settings: at 0.1 µM
[5] = test system: Platelet-derived growth factor receptor alpha (Homo sapiens), P16234 [D842V]; settings: at 1 µM
[6] = test system: Platelet-derived growth factor receptor alpha (Homo sapiens), P16234 [T674I]; settings: at 0.1 µM
[7] = test system: Platelet-derived growth factor receptor alpha (Homo sapiens), P16234 [T674I]; settings: at 1 µM
[8] = test system: Platelet-derived growth factor receptor alpha (Homo sapiens), P16234 [V561D]; settings: at 0.1 µM
[9] = test system: Platelet-derived growth factor receptor alpha (Homo sapiens), P16234 [V561D]; settings: at 1 µM
[10] = target: Platelet-derived growth factor receptor beta (Homo sapiens) (UniProt P09619); settings: at 0.1 µM
[11] = target: Platelet-derived growth factor receptor beta (Homo sapiens) (UniProt P09619); settings: at 1 µM
[12] = target: Tyrosine-protein kinase FRK (Homo sapiens) (UniProt P42685); settings: at 0.1 µM
[13] = target: Tyrosine-protein kinase FRK (Homo sapiens) (UniProt P42685); settings: at 1 µM
[14] = target: Protein-tyrosine kinase 2-beta (Homo sapiens) (UniProt Q14289); settings: at 0.1 µM
[15] = target: Protein-tyrosine kinase 2-beta (Homo sapiens) (UniProt Q14289); settings: at 1 µM
[16] = target: Proto-oncogene tyrosine-protein kinase receptor Ret (Homo sapiens) (UniProt P07949); settings: at 0.1 µM
[17] = target: Proto-oncogene tyrosine-protein kinase receptor Ret (Homo sapiens) (UniProt P07949); settings: at 1 µM
[18] = test system: Proto-oncogene tyrosine-protein kinase receptor Ret (Homo sapiens), P07949 [V804L]; settings: at 0.1 µM
[19] = test system: Proto-oncogene tyrosine-protein kinase receptor Ret (Homo sapiens), P07949 [V804L]; settings: at 1 µM
[20] = test system: Proto-oncogene tyrosine-protein kinase receptor Ret (Homo sapiens), P07949 [Y791F]; settings: at 0.1 µM

Platelet-derived growth factor receptor alpha (Homo sapiens), P16234 [D842V], sequence (P16234 whole entry D842V): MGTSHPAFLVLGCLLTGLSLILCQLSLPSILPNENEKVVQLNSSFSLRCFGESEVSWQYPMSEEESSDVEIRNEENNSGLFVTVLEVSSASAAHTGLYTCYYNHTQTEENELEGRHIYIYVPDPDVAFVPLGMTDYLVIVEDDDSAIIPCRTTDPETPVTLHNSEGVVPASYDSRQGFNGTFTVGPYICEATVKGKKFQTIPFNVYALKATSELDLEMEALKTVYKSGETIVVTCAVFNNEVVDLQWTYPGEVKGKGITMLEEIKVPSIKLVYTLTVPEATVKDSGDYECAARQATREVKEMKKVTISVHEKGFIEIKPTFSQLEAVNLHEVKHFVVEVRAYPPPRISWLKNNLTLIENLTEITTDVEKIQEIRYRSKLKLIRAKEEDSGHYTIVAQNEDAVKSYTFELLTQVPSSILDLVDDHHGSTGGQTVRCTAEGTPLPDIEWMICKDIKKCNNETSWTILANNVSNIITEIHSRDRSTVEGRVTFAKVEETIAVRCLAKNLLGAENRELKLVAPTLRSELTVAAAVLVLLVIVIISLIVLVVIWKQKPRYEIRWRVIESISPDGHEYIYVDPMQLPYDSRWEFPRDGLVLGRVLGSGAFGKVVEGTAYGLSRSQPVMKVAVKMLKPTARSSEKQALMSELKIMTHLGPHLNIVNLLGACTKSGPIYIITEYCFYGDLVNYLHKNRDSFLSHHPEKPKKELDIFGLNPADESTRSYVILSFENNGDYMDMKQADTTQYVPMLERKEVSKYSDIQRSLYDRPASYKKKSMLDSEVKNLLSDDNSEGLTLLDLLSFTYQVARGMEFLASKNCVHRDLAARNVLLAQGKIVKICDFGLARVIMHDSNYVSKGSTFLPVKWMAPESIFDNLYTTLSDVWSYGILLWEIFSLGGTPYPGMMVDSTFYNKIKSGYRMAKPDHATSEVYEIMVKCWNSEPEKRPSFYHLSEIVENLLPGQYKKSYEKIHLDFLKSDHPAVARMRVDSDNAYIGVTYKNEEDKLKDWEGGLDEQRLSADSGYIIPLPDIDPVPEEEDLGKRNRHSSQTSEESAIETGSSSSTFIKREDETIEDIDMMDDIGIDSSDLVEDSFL
Platelet-derived growth factor receptor alpha (Homo sapiens), sequence (P16234 whole entry): as the sequence (P16234 whole entry D842V) above, with V842D counted along it
Protein-tyrosine kinase 2-beta (Homo sapiens), sequence (Q14289 whole entry, looked up): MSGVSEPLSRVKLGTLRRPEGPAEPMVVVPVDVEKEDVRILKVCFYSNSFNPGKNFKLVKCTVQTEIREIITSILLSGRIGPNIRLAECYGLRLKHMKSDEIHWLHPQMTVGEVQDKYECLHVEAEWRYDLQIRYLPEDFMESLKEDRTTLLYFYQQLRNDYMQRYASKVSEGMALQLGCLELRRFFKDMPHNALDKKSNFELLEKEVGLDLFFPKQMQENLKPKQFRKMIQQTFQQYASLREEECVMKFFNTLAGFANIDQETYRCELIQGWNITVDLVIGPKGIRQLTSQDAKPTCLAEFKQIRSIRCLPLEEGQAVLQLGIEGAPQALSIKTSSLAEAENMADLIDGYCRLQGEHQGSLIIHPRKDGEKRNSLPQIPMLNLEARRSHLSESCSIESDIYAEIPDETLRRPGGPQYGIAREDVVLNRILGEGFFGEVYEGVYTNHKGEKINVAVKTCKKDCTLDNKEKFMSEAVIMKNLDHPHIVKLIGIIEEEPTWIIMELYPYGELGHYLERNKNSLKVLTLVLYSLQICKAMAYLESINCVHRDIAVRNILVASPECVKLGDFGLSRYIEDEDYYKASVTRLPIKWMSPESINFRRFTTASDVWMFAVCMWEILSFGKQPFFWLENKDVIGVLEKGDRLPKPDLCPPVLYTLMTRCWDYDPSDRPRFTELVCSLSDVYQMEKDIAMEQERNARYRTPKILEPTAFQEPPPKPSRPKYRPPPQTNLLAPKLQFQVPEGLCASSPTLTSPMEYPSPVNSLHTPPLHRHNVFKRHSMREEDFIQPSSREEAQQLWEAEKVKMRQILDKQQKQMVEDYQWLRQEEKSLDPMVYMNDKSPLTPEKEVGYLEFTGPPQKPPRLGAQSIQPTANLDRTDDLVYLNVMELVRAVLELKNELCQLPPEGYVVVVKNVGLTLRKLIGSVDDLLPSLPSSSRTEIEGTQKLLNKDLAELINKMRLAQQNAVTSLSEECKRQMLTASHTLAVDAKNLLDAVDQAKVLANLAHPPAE
Proto-oncogene tyrosine-protein kinase receptor Ret (Homo sapiens), P07949 [V804L], sequence (P07949 whole entry V804L): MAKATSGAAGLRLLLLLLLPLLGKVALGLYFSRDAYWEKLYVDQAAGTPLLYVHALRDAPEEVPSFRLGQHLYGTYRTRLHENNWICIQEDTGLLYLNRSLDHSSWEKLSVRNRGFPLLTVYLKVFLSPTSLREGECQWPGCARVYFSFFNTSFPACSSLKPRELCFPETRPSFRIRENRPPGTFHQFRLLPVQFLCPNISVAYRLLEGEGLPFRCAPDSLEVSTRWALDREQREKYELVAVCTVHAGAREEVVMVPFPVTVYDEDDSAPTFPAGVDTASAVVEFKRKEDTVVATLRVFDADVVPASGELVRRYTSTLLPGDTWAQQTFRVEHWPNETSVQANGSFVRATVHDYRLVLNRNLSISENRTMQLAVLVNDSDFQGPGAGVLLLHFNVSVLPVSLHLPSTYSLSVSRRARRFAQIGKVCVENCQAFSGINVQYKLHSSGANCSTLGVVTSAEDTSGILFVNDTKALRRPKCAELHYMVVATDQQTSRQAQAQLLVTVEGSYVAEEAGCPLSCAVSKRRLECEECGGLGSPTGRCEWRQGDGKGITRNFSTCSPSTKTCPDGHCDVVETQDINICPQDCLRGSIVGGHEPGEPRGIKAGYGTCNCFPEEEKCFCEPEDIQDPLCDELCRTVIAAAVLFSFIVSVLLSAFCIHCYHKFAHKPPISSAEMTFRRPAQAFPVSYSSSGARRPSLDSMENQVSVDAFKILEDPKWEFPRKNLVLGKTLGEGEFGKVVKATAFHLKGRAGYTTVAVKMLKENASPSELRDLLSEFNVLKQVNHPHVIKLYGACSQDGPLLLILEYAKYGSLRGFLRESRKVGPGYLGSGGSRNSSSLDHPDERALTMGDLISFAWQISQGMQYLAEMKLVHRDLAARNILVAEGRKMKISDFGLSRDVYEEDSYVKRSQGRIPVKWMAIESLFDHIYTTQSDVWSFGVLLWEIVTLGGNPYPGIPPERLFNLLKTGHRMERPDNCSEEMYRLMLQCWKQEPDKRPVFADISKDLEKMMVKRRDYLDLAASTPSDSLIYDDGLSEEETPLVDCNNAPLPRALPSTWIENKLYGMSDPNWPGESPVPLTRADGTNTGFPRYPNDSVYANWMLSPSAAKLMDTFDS
Tyrosine-protein kinase FRK (Homo sapiens), sequence (P42685 whole entry): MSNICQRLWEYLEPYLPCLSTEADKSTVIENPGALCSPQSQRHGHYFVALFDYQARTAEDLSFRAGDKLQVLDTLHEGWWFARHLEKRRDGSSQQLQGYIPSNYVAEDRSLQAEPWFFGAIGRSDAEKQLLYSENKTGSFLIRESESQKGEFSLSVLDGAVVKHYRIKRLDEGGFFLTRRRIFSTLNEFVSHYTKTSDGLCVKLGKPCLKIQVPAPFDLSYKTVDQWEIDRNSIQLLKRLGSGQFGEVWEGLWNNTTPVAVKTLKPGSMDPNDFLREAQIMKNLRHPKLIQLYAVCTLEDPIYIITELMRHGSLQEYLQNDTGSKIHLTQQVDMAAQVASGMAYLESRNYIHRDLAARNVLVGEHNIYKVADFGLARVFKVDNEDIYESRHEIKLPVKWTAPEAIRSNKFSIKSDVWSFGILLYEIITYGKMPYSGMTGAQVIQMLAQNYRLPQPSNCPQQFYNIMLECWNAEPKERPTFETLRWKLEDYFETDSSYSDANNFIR

SMILES | inhibition [1] | inhibition [2] | inhibition [3] | inhibition [4] | inhibition [5] | inhibition [6] | inhibition [7] | inhibition [8] | inhibition [9] | inhibition [10] | inhibition [11] | inhibition [12] | inhibition [13] | inhibition [14] | inhibition [15] | inhibition [16] | inhibition [17] | inhibition [18] | inhibition [19] | inhibition [20]
COc1ccc2ncn(-c3cc(O[C@H](C)c4ccccc4C(F)(F)F)c(C(N)=O)s3)c2c1 | 22.4% | 8.31% | 35.4% | 4.46% | 24.9% | 0.36% | 9.23% | 5.47% | 26.1% | 6.65% | 37.5% | -0.74% | 1.39% | -4.13% | -9.62% | 1.52% | 4.27% | 3.57% | 3.91% | 2.46%
Nc1ncnc2occ(-c3ccc(NC(=O)Nc4cc(C(F)(F)F)ccc4F)cc3)c12 | 94.1% and 97.6% | 80.4% and 68.5% | 93.4% and 90.3% | 17% and 8.08% |  | 75.6% and 72.8% | 97.9% and 83% | 88.8% and 81.8% | 97.9% and 96.5% | 48.5% and 28.9% | 86.7% and 81.4% | 2.63% and 2.3% | 19.1% and 11.8% | 4.45% and -2.3% |  | 85.3% and 84.5% | 90.7% and 88.5% | 68.3% and 62.2% | 84.7% and 81.1% | 79.2% and 72.6%
Nc1nccc(-c2c(-c3ccc(F)cc3)ncn2C2CCNCC2)n1 | 4.78% and 1.25% | 1.26% and 2.55% | 32.6% and 7.91% | 3.48% and 2.03% | 9.35% and 6.11% | -2.56% and 3.91% | 1.13% and 1.39% | 4.62% and 3.92% | 19.5% and 6.51% | 3.91% and 1.3% | 32% and 25.6% | 0.53% and 0.26% | 1.84% and 3.88% | -6.28% and 0.77% | -3.71% and 3.63% | -0.37% and 2.86% | 14.1% and 4.3% | 0.39% and 2.71% | 9.24% and 2.58% | 0.26% and 3.84%
CS(=O)(=O)CCNCc1ccc(-c2ccc3ncnc(Nc4ccc(OCc5cccc(C(F)(F)F)c5)cc4)c3c2)o1 | 9.15% | 9.67% | 15.9% | 0.59% | 1.85% | 5.53% | 12.3% | 4.16% | 14.6% | 7.32% | 13.6% | 2.67% | 3.25% | 1.85% | 12.6% | 3.22% | 2.84% | 3.51% | 7.73% | 5.55%
CNC(=O)c1cncc(/C=C/c2ccccc2C)c1 | 3.97% | 11.8% | 17.8% | 3.85% | 5.79% | 4.91% | 5.69% | 4.75% | 17% | 6.6% | 20.1% | 1.01% | 1.8% | 5.28% | 5.23% | 3.93% | 6.36% | 5.6% | 11.8% | 2.57%
COc1ccc(-c2nn3ncccc3c2-c2ccnc(Nc3ccc(F)c(F)c3)n2)cc1 | 3.15% | 14.7% | 17.7% |  | 8.96% | 10.3% | 11.2% | 7.34% | 11.3% | 9.04% | 15.3% | 0.7% | 2.26% | 6.54% | 17.9% | 4.85% | 18.1% | 16.2% | 15.8% | 9.34%
CCOc1ccc2c(-c3ccnc(Nc4cc(OC)cc(C(F)(F)F)c4)n3)cnn2n1 | 5.37% | 6.45% | 30% | 2.97% | 18.4% | 2.28% | 8.05% | 6.9% | 33.4% | 7.05% | 29.3% | -0.17% | -0.61% | 4.61% | 21.2% | 2.73% | 13.2% | 1.94% | 5.01% | 2.94%
CCN1CCC(C(=O)Nc2n[nH]c3nnc(-c4cccc(F)c4F)cc23)CC1 | 4.59% | 0.87% | 3.69% | 1.64% | 2.59% | 2.94% | 7.18% | -0.48% | 0.89% | 3.08% | 4.95% | 0.31% | 1.25% | -2.3% | 1.39% | 2.54% | -1.84% | 4.84% | 8.91% | 3.29%
COc1cc(N2CCN(C(C)C)CC2)ccc1Nc1nc(Nc2cccc(F)c2C(=O)O)c2cc[nH]c2n1 | 10.5% | 11.3% | 12.8% | 3.04% | 3.08% | 7.14% | 8.84% | 5.91% | 5.37% | 7.62% | 6.82% | 4.04% | 4.07% | 90.6% | 96.4% | 4.88% | 5.6% | 3.85% | 12.1% | 4.5%
